A selection: hits, their analogues and other compounds. The true share with any hit is near 2.3%.
ABHD5 PLIN5 PPI = ABHD5-PLIN5 interaction inhibitors, primary screen, cell lysate, split luciferase complementation, luminescence | Perilipin-5 (Homo sapiens) + 1-acylglycerol-3-phosphate O-acyltransferase ABHD5 (Homo … | Split G. princeps luciferase complementation, 4 h | inhibition, % at 4 µM | hit rate 0.78% among 360,000;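 active = inhibition above the mean inhibition across every tested compound plus 3 SD, cut at about 22% in these data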;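 also: 0% = DMSO only wells and the 100% control is not disclosed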
Beta2AR agonist = beta2AR agonists driving receptor internalization, primary screen, cell-based, FAP fluorogen, flow cytometry; Beta-2 adrenergic receptor (Homo sapiens), P07550; Am2.2-beta2AR cells; response, % (concentration not given with the values); hit rate 0.43% among 340,000;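 active = response above a set limit, near 3 SD of response in nonfluorescent compounds, cut at about 42% in these data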
Target sequence (P07550 whole entry, looked up): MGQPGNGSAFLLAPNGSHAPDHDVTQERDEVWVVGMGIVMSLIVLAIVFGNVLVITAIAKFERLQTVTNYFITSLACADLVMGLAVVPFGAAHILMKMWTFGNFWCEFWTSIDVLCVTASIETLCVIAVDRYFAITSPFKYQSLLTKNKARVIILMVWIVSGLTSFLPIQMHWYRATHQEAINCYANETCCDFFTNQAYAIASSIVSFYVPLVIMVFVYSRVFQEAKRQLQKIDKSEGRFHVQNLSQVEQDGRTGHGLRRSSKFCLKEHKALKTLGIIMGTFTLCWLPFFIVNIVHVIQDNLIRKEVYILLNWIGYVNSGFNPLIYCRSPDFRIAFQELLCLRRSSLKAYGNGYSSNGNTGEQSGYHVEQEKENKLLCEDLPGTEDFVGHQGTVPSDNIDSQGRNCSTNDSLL
NTR1 ag = agonists of human NTR1, primary screen, imaging, U2OS cells, beta-arrestin-GFP, high content. NTR1-U2OS beta-arrestin-GFP spot imaging, agonist mode. activation, % at 20 µM. hit rate 0.17% among 330,000;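 active = activation at or above 40% of the spot to cytoplasm intensity ratio, with at least 20 cells analyzed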;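 also: 0% = DMSO without peptide and 100% = 100 nM NTR1 peptide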
Exocytosis inh = LAMP-1 surface exposure blockers, TALL-104 cells – cell-based, flow cytometry, MLPCN library, primary screen; hit rate 0.66% among 360,000; inhibition, % at 10 µM; TALL-104 LAMP-1 surface exposure; cells stimulated with thapsigargin and PMA; AID 651702, 2012;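 active = inhibition above about 55%, limit read from the data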
m5-HT2A agonist = mouse Htr2a agonists via beta-arrestin recruitment, primary screen, cell-based, luminescence | activation, % at 7.6 µM | hit rate 0.66% among 360,000 | 5-hydroxytryptamine receptor 2A (Mus musculus), P35363 | CHO-K1 mHTR2A beta-arrestin complementation; percent of 30 µM serotonin response;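 active = activation above a run cutoff, the mean activation of all tested compounds plus 3 SD, cut at about 14% in these data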;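 also: 0% = plate median of compound wells and 100% = 30 µM serotonin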
* = called active by the depositor.

For CN(C)c1ccc(C=c2c3ccccc3n3c2cc(-c2ccccc2)[n+]3C)cc1 the results were ABHD5 PLIN5 PPI 18.5, Beta2AR agonist -587.8, Exocytosis inh 88.9* and m5-HT2A agonist -10.3.
For COc1ccc(S(=O)(=O)Nc2ccc3c(c2)C(=O)N([C@H](C)CO)C[C@H](C)[C@@H](CN(C)Cc2ccncc2)OCCCC[C@@H](C)O3)cc1 the results were ABHD5 PLIN5 PPI 0.0, Exocytosis inh 0.3 and m5-HT2A agonist -1.3.
c1ccc(CN2CCN(c3ncnc4nc[nH]c34)CC2)cc1 was read as ABHD5 PLIN5 PPI 1.4, Beta2AR agonist 4.5, NTR1 ag -1.4, Exocytosis inh 13.9 and m5-HT2A agonist 23.7*.
For COc1ccc(NC(=O)/C(Cl)=C(/Cl)S(=O)(=O)Cc2ccccc2)cn1 the results were ABHD5 PLIN5 PPI 48.7*, Beta2AR agonist 36.6, Exocytosis inh 100.5* and m5-HT2A agonist -4.8.
`Cc1cccc(NS(=O)(=O)c2ccc(NC(=O)CN(c3cc([N+](=O)[O-])ccc3C)S(C)(=O)=O)cc2)c1` gave ABHD5 PLIN5 PPI 32.0*, Beta2AR agonist 30.1, NTR1 ag 3.8, Exocytosis inh 13.0 and m5-HT2A agonist -1.9.
O=S(=O)(Nc1ccc(C(F)(F)F)cn1)c1ccccc1 was read as ABHD5 PLIN5 PPI 3.6, Beta2AR agonist 3.3, NTR1 ag 1.0, Exocytosis inh -1.2 and m5-HT2A agonist 2.8.
`CCCCOc1ccc(Br)cc1/C(C)=N/NC1=NCCN1` gave ABHD5 PLIN5 PPI 13.1, Beta2AR agonist 48.2*, NTR1 ag 1.8, Exocytosis inh 30.1 and m5-HT2A agonist -4.6.
For Cc1cc(SCC(=O)c2cc(C)n(C)c2C)nc2ccccc12 the results were ABHD5 PLIN5 PPI 0.0, Beta2AR agonist 2.3, NTR1 ag 9.2, Exocytosis inh 1.2 and m5-HT2A agonist 1.1.
For CCOc1ccc(C(=O)COC(=O)Cn2cnc3c2c(=O)n(C)c(=O)n3C)cc1 the results were ABHD5 PLIN5 PPI -4.9, Beta2AR agonist 0.6, NTR1 ag 0.7, Exocytosis inh 0.8 and m5-HT2A agonist 1.4.
`Cc1ccccc1-n1c(=O)cc(N2CC(C)OC(C)C2)[nH]c1=O` (stereo not drawn) gave ABHD5 PLIN5 PPI 22.7*, Beta2AR agonist -6.1, NTR1 ag 0.0, Exocytosis inh 1.2 and m5-HT2A agonist 3.6.
`COC(=O)C1=C(CS(=O)(=O)c2ccc(C)cc2)NC(=O)NC1c1ccc(OC)c(OC)c1` (stereo not drawn) gave ABHD5 PLIN5 PPI -1.2, Beta2AR agonist 8.1, NTR1 ag 2.0, Exocytosis inh -1.3 and m5-HT2A agonist 8.5.
`COCCCn1cc(CN2CC(N3CCN(Cc4ccccc4F)CC3)CS2(=O)=O)nn1` (stereo not drawn) gave ABHD5 PLIN5 PPI 3.8, Exocytosis inh -5.6 and m5-HT2A agonist 7.0.
CCOC(=O)N1CCN(C(=O)CCC(=O)c2ccc(OCC)cc2)CC1 was read as ABHD5 PLIN5 PPI 0.2, Beta2AR agonist -8.9, NTR1 ag 1.2, Exocytosis inh -5.8 and m5-HT2A agonist 1.3.
For N#CC(C#N)=C1C=CC=CN1/C(=C\c1ccco1)C(=O)c1ccc(Cl)cc1 the results were ABHD5 PLIN5 PPI 87.1*, Beta2AR agonist 58.3*, Exocytosis inh 90.1* and m5-HT2A agonist -2.2.
Screening CC(C)[C@H](NC(=O)N1CCn2c1nc1ccccc12)C(=O)NCC1CCCO1 (stereo partly drawn) returned ABHD5 PLIN5 PPI 5.6, Beta2AR agonist -1.6, NTR1 ag 1.1, Exocytosis inh -1.2 and m5-HT2A agonist 14.6*.
`CCC(C)[C@@H](NC(=O)OC(C)(C)C)c1nnc(S(=O)(=O)Cc2cccc(C)c2)o1` (stereo partly drawn) gave ABHD5 PLIN5 PPI 73.2*, Beta2AR agonist 33.1, Exocytosis inh 80.6* and m5-HT2A agonist -0.2.
`O=C(O)CCc1ccc(-c2cccs2)n1Cc1ccco1` gave ABHD5 PLIN5 PPI 18.2, Beta2AR agonist 14.1, NTR1 ag 2.7, Exocytosis inh -5.7 and m5-HT2A agonist -1.0.
Cc1cccc(C(=O)NCC(=O)N2CCCC2)c1 was read as ABHD5 PLIN5 PPI -2.2, Beta2AR agonist 5.8, NTR1 ag 0.0, Exocytosis inh -1.5 and m5-HT2A agonist -4.1.
For COc1ccccc1CCN1CCCC(CN(C)C(=O)c2ccoc2)C1 (stereo not drawn) the results were ABHD5 PLIN5 PPI 2.9, Beta2AR agonist -1.8, NTR1 ag -0.3, Exocytosis inh 1.4 and m5-HT2A agonist -11.5.
O=Cc1cccc(OCc2cccc3ccccc23)c1 was read as ABHD5 PLIN5 PPI -4.5, Beta2AR agonist 70.9*, NTR1 ag 8.1, Exocytosis inh 53.6 and m5-HT2A agonist 0.2.
`CCOc1ccc(N2C(=O)/C(=C/c3ccco3)N(C)C2=S)cc1` gave ABHD5 PLIN5 PPI -3.8, Beta2AR agonist -12.8, NTR1 ag 4.6, Exocytosis inh 1.0 and m5-HT2A agonist 2.0.
For Cc1ccc(C)c(S(=O)(=O)Nc2cc(SCC(=O)O)c(O)c3ccccc23)c1 the results were ABHD5 PLIN5 PPI 11.6, Beta2AR agonist 17.6, Exocytosis inh 78.5* and m5-HT2A agonist -3.5.
CC(=O)Nc1ccc(-c2cc(N)n(-c3ccccc3)n2)cc1 was read as ABHD5 PLIN5 PPI -6.5, Beta2AR agonist -9.6, NTR1 ag -1.2, Exocytosis inh -5.9 and m5-HT2A agonist 3.4.
Screening CCCCNC(=O)C1(NC(=O)Nc2ccc(C)cc2)CCCCC1 returned ABHD5 PLIN5 PPI 0.8, Beta2AR agonist -0.9, NTR1 ag 1.5, Exocytosis inh -1.7 and m5-HT2A agonist 3.0.
For O=C(c1ccc(NC2=NC3CS(=O)(=O)CC3S2)cc1)N1CCN(c2ccc(F)cc2)CC1 (stereo not drawn) the results were ABHD5 PLIN5 PPI -2.7, Beta2AR agonist -7.3, NTR1 ag -0.6, Exocytosis inh -6.3 and m5-HT2A agonist -2.6.
Screening Cc1ccsc1/C=C/C1=Cc2c(sc(NC(=O)CSc3n[nH]c(N)n3)c2C#N)C(C)(C)C1 returned ABHD5 PLIN5 PPI -8.0, Beta2AR agonist 9.5, NTR1 ag 4.3, Exocytosis inh 100.9* and m5-HT2A agonist -2.2.
COc1ccc(/C=C/C(=O)c2oc3ccc(F)cc3c2C)cc1 was read as ABHD5 PLIN5 PPI -0.4, Beta2AR agonist 6.5, NTR1 ag 6.1, Exocytosis inh 10.6 and m5-HT2A agonist 0.2.
Screening O=C(NC1CCCCC1)c1ccc(-c2cccc([N+](=O)[O-])c2)o1 returned ABHD5 PLIN5 PPI 3.8, Beta2AR agonist 5.6, NTR1 ag 2.7, Exocytosis inh -3.4 and m5-HT2A agonist 1.8.
CC(C)(CC(=O)O)CC(=O)N1CCN(c2cc(C(F)(F)F)nc3ccccc23)CC1 was read as ABHD5 PLIN5 PPI -3.1, Beta2AR agonist 8.5, NTR1 ag -1.0, Exocytosis inh -0.3 and m5-HT2A agonist 1.2.
